# Experimental data published in the supplement of paper PMC8728848.
# Many of the other results were omitted from the sample, so the strongest signals are more common in it than they were.
# Assays:
# Assay in all cases: glycan array binding signal (z-score within array); higher = stronger binding
# Conditions in all cases: glycan notation: IUPAC condensed, linker removed
# [1] = molecular target: Fuc(a1-2)Gal(b1-3)GalNAc
# Summary of the method: (§1)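 Glycan array data were curated from 3228 arrays in the Consortium for Functional Glycomics database and kept only where the protein sequence was available. Glycan names were converted to IUPAC-condensed notation, and columns mapping to the same glycan were averaged. The binding signal is a within-array Z-score, averaged across arrays of the same protein sequence at different concentrations or buffers and across linkers. Negative Z-scores can be read as non-binding.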
# [2] = molecular target: Fuc(a1-2)Gal(b1-3)GalNAc(b1-4)[Neu5Ac(a2-3)]Gal(b1-4)Glc
# Summary of the method: as §1
# [3] = molecular target: Fuc(a1-2)Gal(b1-4)Glc
# Summary of the method: as §1
# [4] = molecular target: Fuc(a1-2)Gal(b1-4)[Fuc(a1-3)]GlcNAc(b1-3)Gal(b1-4)[Fuc(a1-3)]GlcNAc(b1-3)Gal(b1-4)[Fuc(a1-3)]GlcNAc
# Summary of the method: as §1
# [5] = molecular target: Fuc(a1-2)Gal6S(b1-3)GlcNAc6S
# Summary of the method: as §1
# [6] = molecular target: Fuc(a1-2)[Gal(a1-3)]Gal(b1-3)GlcNAc
# Summary of the method: as §1
# [7] = molecular target: Fuc(a1-2)[Gal(a1-3)]Gal(b1-3)GlcNAc(b1-2)Man(a1-3)[Fuc(a1-2)[Gal(a1-3)]Gal(b1-3)GlcNAc(b1-2)Man(a1-6)]Man(b1-4)GlcNAc(b1-4)[Fuc(a1-6)]GlcNAc
# Summary of the method: as §1
# [8] = molecular target: Fuc(a1-2)[Gal(a1-3)]Gal(b1-4)GlcNAc(b1-2)Man(a1-3)[Fuc(a1-2)[Gal(a1-3)]Gal(b1-4)GlcNAc(b1-2)Man(a1-6)]Man(b1-4)GlcNAc(b1-4)GlcNAc
# Summary of the method: as §1
# [9] = molecular target: Fuc(a1-2)[GalNAc(a1-3)]Gal(b1-3)GlcNAc(b1-2)Man(a1-3)[Fuc(a1-2)[GalNAc(a1-3)]Gal(b1-3)GlcNAc(b1-2)Man(a1-6)]Man(b1-4)GlcNAc(b1-4)[Fuc(a1-6)]GlcNAc
# Summary of the method: as §1
# [10] = molecular target: Fuc(a1-2)[GalNAc(a1-3)]Gal(b1-3)GlcNAc(b1-6)GalNAc
# Summary of the method: as §1
# [11] = molecular target: Gal(a1-3)[Gal(a1-4)]Gal(b1-4)GlcNAc
# Summary of the method: as §1
# [12] = molecular target: Gal(a1-4)Gal(b1-3)GlcNAc(b1-2)Man(a1-3)[Gal(a1-4)Gal(b1-3)GlcNAc(b1-2)Man(a1-6)]Man(b1-4)GlcNAc(b1-4)GlcNAc
# Summary of the method: as §1
# [13] = molecular target: Gal(b1-3)Gal(b1-4)GlcNAc
# Summary of the method: as §1
# [14] = molecular target: Gal(b1-3)GlcNAc(b1-2)Man(a1-3)[Gal(b1-3)GlcNAc(b1-2)Man(a1-6)]Man(b1-4)GlcNAc(b1-4)GlcNAc
# Summary of the method: as §1
# [15] = molecular target: Gal(b1-3)GlcNAc(b1-3)Gal(b1-4)[Fuc(a1-3)]GlcNAc
# Summary of the method: as §1
# [16] = molecular target: Gal(b1-3)GlcNAc(b1-6)[Gal(b1-3)]GalNAc
# Summary of the method: as §1
# [17] = molecular target: Gal(b1-4)GlcNAc(b1-2)Man(a1-3)[Gal(b1-4)GlcNAc(b1-2)Man(a1-6)]Man(b1-4)GlcNAc(b1-4)[Fuc(a1-6)]GlcNAc
# Summary of the method: as §1
# [18] = molecular target: Gal(b1-4)GlcNAc(b1-2)Man(a1-3)[Gal(b1-4)GlcNAc(b1-2)Man(a1-6)][Gal(b1-4)GlcNAc(b1-4)]Man(b1-4)GlcNAc(b1-4)[Fuc(a1-6)]GlcNAc
# Summary of the method: as §1
# [19] = molecular target: Gal(b1-4)GlcNAc(b1-2)Man(a1-3)[Gal(b1-4)GlcNAc(b1-2)Man(a1-6)][GlcNAc(b1-4)]Man(b1-4)GlcNAc(b1-4)[Fuc(a1-6)]GlcNAc
# Summary of the method: as §1
# [20] = molecular target: Gal(b1-4)GlcNAc(b1-3)Gal(b1-4)GlcNAc(b1-2)Man(a1-3)[Gal(b1-4)GlcNAc(b1-3)Gal(b1-4)GlcNAc(b1-2)Man(a1-6)]Man(b1-4)GlcNAc(b1-4)[Fuc(a1-6)]GlcNAc
# Summary of the method: as §1
# [21] = molecular target: Gal(b1-4)GlcNAc(b1-3)Gal(b1-4)GlcNAc(b1-3)Gal(b1-4)GlcNAc(b1-2)Man(a1-3)[Gal(b1-4)GlcNAc(b1-3)Gal(b1-4)GlcNAc(b1-3)Gal(b1-4)GlcNAc(b1-2)Man(a1-6)]Man(b1-4)GlcNAc(b1-4)GlcNAc
# Summary of the method: as §1
# [22] = molecular target: Gal(b1-4)GlcNAc(b1-3)Gal(b1-4)GlcNAc(b1-3)Gal(b1-4)GlcNAc(b1-2)[Gal(b1-4)GlcNAc(b1-3)Gal(b1-4)GlcNAc(b1-3)Gal(b1-4)GlcNAc(b1-6)]Man(a1-6)[Gal(b1-4)GlcNAc(b1-3)Gal(b1-4)GlcNAc(b1-3)Gal(b1-4)GlcNAc(b1-2)Man(a1-3)]Man(b1-4)GlcNAc(b1-4)[Fuc(a1-6)]GlcNAc
# Summary of the method: as §1
# [23] = molecular target: Gal(b1-4)GlcNAc(b1-3)Gal(b1-4)GlcNAc(b1-3)Gal(b1-4)GlcNAc(b1-3)Gal(b1-4)GlcNAc(b1-2)Man(a1-3)[Gal(b1-4)GlcNAc(b1-3)Gal(b1-4)GlcNAc(b1-3)Gal(b1-4)GlcNAc(b1-3)Gal(b1-4)GlcNAc(b1-2)Man(a1-6)]Man(b1-4)GlcNAc(b1-4)GlcNAc
# Summary of the method: as §1
# [24] = molecular target: Gal(b1-4)GlcNAc(b1-3)Gal(b1-4)GlcNAc(b1-3)Gal(b1-4)GlcNAc(b1-3)Gal(b1-4)GlcNAc(b1-3)Gal(b1-4)GlcNAc(b1-2)Man(a1-3)[Gal(b1-4)GlcNAc(b1-3)Gal(b1-4)GlcNAc(b1-3)Gal(b1-4)GlcNAc(b1-3)Gal(b1-4)GlcNAc(b1-3)Gal(b1-4)GlcNAc(b1-2)Man(a1-6)]Man(b1-4)GlcNAc(b1-4)GlcNAc
# Summary of the method: as §1
# [25] = molecular target: Gal3S(b1-4)[Fuc(a1-3)]GlcNAc6S
# Summary of the method: as §1
# [26] = molecular target: Gal3S6S(b1-4)GlcNAc
# Summary of the method: as §1
# [27] = molecular target: Glc(a1-6)Glc(a1-6)Glc(a1-6)Glc
# Summary of the method: as §1
binder,measurement,setting,value
PX14343G-pdi-535-24-535 (Parabacteroides distasonis) (protein) LDTVPKDQLAPSTTWQTEADAKGFIVGCYKDLLDGNTLLYLDCGSDIGYNNFPWEGFRPWGDGSLSSSNPGQILYDYKSIRKANTFLENVDKVTFSSDAVKANYVAQAKAIRAYKYFLMNWWYGGVPIISSYSSADEAKVERNTEQEVRDYIAKDLDEALAGIAEAPEARGYIAKGAVLAIKMREALYYGDWQKAKDAAKAIIDLKQYELDPDYTNLFKVSGVDSKEIILADQNIETLDGLGTIGQMYNNVDQGWSSIVPTQNLVDMYEMSDGLTKEESKTYDAKHPFANRDPRMAMTILYPGRDWRGDVLNTLDEKLQDGTVNKNFPTYTDNASKSALTWAKYLDPMDQYGDVWSSGACPIVFRYAEVLLTYAEAANELSGPSDEIYGYLNQIRQRVGMGEVDKAKYGTKDKLRELIRRERTVELAGEGLRRADIVRWQEDGKMLAEKVMNGDLLRVTGTINYGESEPTKRAEITGTAVIETRQFSSRNRYLPIPQTSMDKNPNLKQNPGY,glycan array binding signal (z-score),[1],-1.05
same,glycan array binding signal (z-score),[2],-0.439
same,glycan array binding signal (z-score),[3],-0.597
same,glycan array binding signal (z-score),[4],-0.34
same,glycan array binding signal (z-score),[5],0.336
same,glycan array binding signal (z-score),[6],0.064
same,glycan array binding signal (z-score),[7],-0.242
same,glycan array binding signal (z-score),[8],2.43
same,glycan array binding signal (z-score),[9],-1.2
same,glycan array binding signal (z-score),[10],-0.366
same,glycan array binding signal (z-score),[11],2.67
same,glycan array binding signal (z-score),[12],-0.566
same,glycan array binding signal (z-score),[13],0.673
same,glycan array binding signal (z-score),[14],0.51
same,glycan array binding signal (z-score),[15],-0.53
same,glycan array binding signal (z-score),[16],0.402
same,glycan array binding signal (z-score),[17],-0.363
same,glycan array binding signal (z-score),[18],-0.426
same,glycan array binding signal (z-score),[19],-0.515
same,glycan array binding signal (z-score),[20],2.06
same,glycan array binding signal (z-score),[21],1.65
same,glycan array binding signal (z-score),[22],3.07
same,glycan array binding signal (z-score),[23],0.004
same,glycan array binding signal (z-score),[24],2.76
same,glycan array binding signal (z-score),[25],2.01
same,glycan array binding signal (z-score),[26],0.193
same,glycan array binding signal (z-score),[27],0.739
